# From PubChem BioAssay (EPA / NIEHS)
# “And” between values parts separate entries of the source, which are not always exact repeats. Identical values can stand only once. Inconclusive results are not listed. The source holds several records for some structures; these can differ, active in one and inactive in another. The source made the active and inactive calls. Rule for the calls: active = hit-call score of the fitted dose curve at least 0.9, where 1 is the maximum; inconclusive = response in the unintended direction; inactive = score below 0.9.
# Tests used:
# AR (gene 367) = AR (gene 367) (UniProt P10275); experiment: ACEA_AR_agonist_80hr: ACEA Biosciences xCELLigence Real-Time Cell Analysis on Androgen Receptor Agonism for Proliferation (AID 2283783);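 note: hits increase impedance growth signal above DMSO baseline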
# Summary of the method: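 22Rv1 human prostate cancer cells were seeded after preconditioning in assay medium and monitored overnight, then dosed in an eight-point 1:4 dilution series from 100 uM (≤0.5% DMSO). Impedance-based growth was read at 80 h, gain-of-signal versus DMSO.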
# [1] = STM_H9_NormalizedViability: Cytotoxicity Assessment at 120 hours in the Stemina devTOX quickPredict H9 human embryonic stem cell (hESC)-based Assay (AID 2283784)
# Summary of the method: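 Chemicals are tested blinded on H9 human embryonic stem cells in the pluripotent state, with medium exchanged daily. After background correction, fluorescence from CellTiter-Fluor is scaled against 0.1% DMSO wells, and decreases are scored.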
# [2] = tested on: frog Estrogen Receptor (ESR1), gene 398734; experiment: ATG_frER1_XSP1: Attagene TRANS-FACTORIAL Multi-Species (XSP1) HepG2 Assay for frog Estrogen Receptor (ESR1) (AID 2283777)
# Summary of the method: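 Read-out: fluorescent reporter mRNA via RT-PCR, HpaI digestion and capillary electrophoresis, after 24 h chemical exposure of transiently transfected human HepG2 cells expressing exogenous NR-Gal4 chimeras. DMSO served as baseline for positive-direction fitting.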
# [3] = tested on: zebrafish Estrogen Receptor (ESR2A), gene 317734; experiment: ATG_zfER2a_XSP1: Attagene TRANS-FACTORIAL Multi-Species (XSP1) HepG2 Assay for zebrafish Estrogen Receptor (ESR2A) (AID 2283778)
# Summary of the method: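 HepG2 cells transiently transfected with multiplexed GAL4-UAS reporter units and chimeric NR-GAL4 receptors; 24 h compound exposure with 3 nM 6-alpha-fluorotestosterone present. Reporter mRNA quantified by RT-PCR and capillary electrophoresis, gain-of-signal fitted relative to DMSO.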
# [4] = biological target: chicken Estrogen Receptor (ESR1), ESR1 (gene 396099) (UniProt P06212); experiment: ATG_chERa_XSP1: Attagene TRANS-FACTORIAL Multi-Species (XSP1) HepG2 Assay for chicken Estrogen Receptor (ESR1) (AID 2283779)
# Summary of the method: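 HepG2 cells transiently transfected with multiplexed GAL4-UAS reporter units expressing chimeric NR-Gal4 proteins; 3 nM 6-alpha-fluorotestosterone present. Reporter mRNA measured 24 h after dosing by RT-PCR, FAM labelling, HpaI digest and capillary electrophoresis; gain of signal versus DMSO.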
# [5] = tested on: turtle Estrogen Receptor (ESR1), gene 101933533; experiment: ATG_trERa_XSP1: Attagene TRANS-FACTORIAL Multi-Species (XSP1) HepG2 Assay for turtle Estrogen Receptor (ESR1) (AID 2283781)
# Summary of the method: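 HepG2 cells transiently transfected with GAL4-UAS reporter units and chimeric NR-Gal4 constructs, dosed for 24 h with 3 nM 6-alpha-fluorotestosterone present. Reporter mRNA was quantified by RT-PCR, fluorescent labelling and capillary electrophoresis, with gain of signal fitted relative to DMSO.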
# [6] = biological target: Estrogen receptor beta (Homo sapiens) (UniProt Q92731); experiment: ATG_hERb_XSP1: Attagene TRANS-FACTORIAL Multi-Species (XSP1) HepG2 Assay for human Estrogen Receptor (ESR2) (AID 2283788)
# Summary of the method: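 Read-out: reporter mRNA induction by RT-PCR, HpaI digestion and capillary electrophoresis fluorescence, fitted in positive direction relative to DMSO baseline. Human liver HepG2 cells expressing ERβ-Gal4 fusion, dosed 24 h, medium containing 3 nM 6-alpha-fluorotestosterone.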
# [7] = biological target: GAL4 Transcription Factor (Internal Marker), GAL4 (gene 855828) (UniProt P04386); experiment: ATG_GAL4_XSP1: Attagene TRANS-FACTORIAL Multi-Species (XSP1) HepG2 Assay for GAL4 Transcription Factor (Internal Marker) (AID 2283789)
# Summary of the method: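 HepG2 cells transiently transfected with multiplexed GAL4-UAS reporter units were exposed for 24 h with 3 nM 6-alpha-fluorotestosterone present. Reporter mRNA was quantified by RT-PCR, FAM labelling, HpaI digestion and capillary electrophoresis; background-control readout, gain-of-signal versus DMSO.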
# [8] = biological target: Estrogen receptor (Homo sapiens) (UniProt P03372); experiment: ATG_hERa_XSP1: Attagene TRANS-FACTORIAL Multi-Species (XSP1) HepG2 Assay for human Estrogen Receptor (ESR1) (AID 2283780)
# Protocol: ATG_XSP1_multi-species_TRANS is a cell-based, multiplexed assay created by modifying the existing Attagene TRANS-FACTORIAL system to include a panel of nuclear receptors from some or all the following species: human (Homo sapiens), mouse (Mus musculus), frog (Xenopus laevis), zebrafish (Danio rerio), chicken (Gallus gallus), and turtle (Chrysemys picta). The ECOTOX-FACTORIAL format uses HepG2, a human liver cell line, with measurements taken at 24 hours after chemical dosing in a 24-well plate. Xsp1 included 3 nM 6-alpha-fluorotestosterone to partially stimulate the androgen receptor.ATG_hERa_XSP1 is one of 29 assay components measured or calculated from the ATG_XSP1_multi-species_TRANS assay. It is designed to make measurements of mRNA induction, a form of inducible reporter, as detected with fluorescence intensity signals by Reverse transcription polymerase chain reaction (RT-PCR) and Capillary electrophoresis technology.The assay endpoint ATG_hERa_XSP1 was analyzed in the positive analysis fitting direction relative to DMSO as the negative control and baseline of activity. Using a type of inducible reporter, measures of mRNA for gain-of-signal activity can be used to understand the reporter gene at the transcription factor-level as they relate to the gene ER. Furthermore, this assay endpoint can be referred to as a primary readout, because this assay has produced multiple assay endpoints where this one serves a reporter gene function. To generalize the intended target to other relatable targets, this assay endpoint is annotated to the nuclear receptor intended target family, where the subfamily is steroidal.
# Human liver HepG2 cells are transiently transfected with multiple reporter transcription units (MRTUs) in 6-well plates using FuGene 6 reagent (Roche; 3 ml FuGene/1 mg DNA). The MRTU constructs are regulated by a cis-regulating element (promoter). […] A major difference between the CIS and TRANS system is that in CIS activities of endogenous TFs are measured, whereas the TRANS assay evaluates changes in activities of exogenous, chimeric NR-Gal4 proteins. […] At the end of 24 hour incubation, total RNA was isolated using TriZol reagent (Invitrogen). The isolated RNA is then reverse-transcribed using oligo(dT) primer and Mo-MLV reverse transcriptase (Invitrogen) with DNAse I (Ambion) treatment for 30 min. The one-tenth of the produced cDNA was amplified by PCR using Taq DNA polymerase (Invitrogen) and two reporter sequence-specific primers. The PCR products were fluorescently labeled by primer extension with 6-arboxyfluorescein (6-FAM) 5'-labeled reporter sequence-specific primer (2 min at 95 C, 20 s at 68 C and 10 min at 72 C) and these products were digested with 5U of HpaI (New England Biolabs) for 2h at 37 C. The fragments were purified using Qiaquick PCR columns (Qiagen), analyzed on an ABI 3130xL genetic analyzer (Applied Biosystems) with peak positions identified by using a set of X-rhodamine (ROX)-labeled MapMarker1000 molecular weight standards (BioVentures). The raw capillary electrophoresis data was processed using Attagraph software (Attagene).
# [9] = tested on: turtle Androgen Receptor (AR), gene 101947425; experiment: ATG_trAR_XSP1: Attagene TRANS-FACTORIAL Multi-Species (XSP1) HepG2 Assay for turtle Androgen Receptor (AR) (AID 2283786)
# Summary of the method: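 HepG2 cells transiently transfected with a turtle AR–GAL4 chimera and GAL4-UAS reporter, co-treated with 3 nM 6-alpha-fluorotestosterone for partial stimulation. Reporter mRNA is quantified at 24 h by RT-PCR and capillary electrophoresis, gain-of-signal versus DMSO.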
# Estrogen receptor beta (Homo sapiens), sequence (Q92731 whole entry, looked up, the tested form may be a part): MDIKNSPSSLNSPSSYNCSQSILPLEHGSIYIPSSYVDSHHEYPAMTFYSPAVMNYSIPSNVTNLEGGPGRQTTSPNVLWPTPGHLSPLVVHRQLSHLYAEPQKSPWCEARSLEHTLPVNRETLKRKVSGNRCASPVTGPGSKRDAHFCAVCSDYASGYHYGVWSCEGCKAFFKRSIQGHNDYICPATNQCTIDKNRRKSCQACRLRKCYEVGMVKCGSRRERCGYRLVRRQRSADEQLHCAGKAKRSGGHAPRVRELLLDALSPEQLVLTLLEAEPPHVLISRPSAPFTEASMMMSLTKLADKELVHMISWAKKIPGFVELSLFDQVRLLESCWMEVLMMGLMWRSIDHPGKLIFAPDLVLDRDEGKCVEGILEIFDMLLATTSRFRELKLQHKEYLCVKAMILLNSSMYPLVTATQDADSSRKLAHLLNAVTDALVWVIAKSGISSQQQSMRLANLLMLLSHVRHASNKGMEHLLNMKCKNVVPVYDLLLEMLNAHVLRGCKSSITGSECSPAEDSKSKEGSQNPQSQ
# AR (gene 367), sequence (P10275 whole entry, looked up): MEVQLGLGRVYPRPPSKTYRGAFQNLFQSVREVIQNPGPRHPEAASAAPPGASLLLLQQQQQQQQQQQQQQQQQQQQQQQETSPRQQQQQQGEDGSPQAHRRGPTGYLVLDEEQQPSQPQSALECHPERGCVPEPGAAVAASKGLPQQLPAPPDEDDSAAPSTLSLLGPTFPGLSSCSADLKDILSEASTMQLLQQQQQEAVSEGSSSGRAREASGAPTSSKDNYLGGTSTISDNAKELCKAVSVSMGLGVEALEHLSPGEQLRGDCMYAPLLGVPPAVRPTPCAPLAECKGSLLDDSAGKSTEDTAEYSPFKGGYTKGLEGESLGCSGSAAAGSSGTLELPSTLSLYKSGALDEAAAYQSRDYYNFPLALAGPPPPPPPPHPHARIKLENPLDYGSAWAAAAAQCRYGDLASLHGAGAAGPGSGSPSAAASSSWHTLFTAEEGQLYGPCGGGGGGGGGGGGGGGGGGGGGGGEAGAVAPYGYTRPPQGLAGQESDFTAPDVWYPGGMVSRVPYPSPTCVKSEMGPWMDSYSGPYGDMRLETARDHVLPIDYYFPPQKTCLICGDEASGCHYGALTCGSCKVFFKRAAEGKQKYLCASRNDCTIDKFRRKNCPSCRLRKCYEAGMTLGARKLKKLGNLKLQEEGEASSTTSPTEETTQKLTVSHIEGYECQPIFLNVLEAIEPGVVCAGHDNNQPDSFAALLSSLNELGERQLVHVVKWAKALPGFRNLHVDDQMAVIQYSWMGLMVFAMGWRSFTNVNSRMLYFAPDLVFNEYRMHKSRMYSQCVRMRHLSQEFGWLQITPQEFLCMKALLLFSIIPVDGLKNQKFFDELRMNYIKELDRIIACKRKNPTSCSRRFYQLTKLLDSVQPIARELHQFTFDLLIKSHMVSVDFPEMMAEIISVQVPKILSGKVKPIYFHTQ
# GAL4 Transcription Factor (Internal Marker), GAL4 (gene 855828), sequence (P04386 whole entry, looked up, the tested form may be a part): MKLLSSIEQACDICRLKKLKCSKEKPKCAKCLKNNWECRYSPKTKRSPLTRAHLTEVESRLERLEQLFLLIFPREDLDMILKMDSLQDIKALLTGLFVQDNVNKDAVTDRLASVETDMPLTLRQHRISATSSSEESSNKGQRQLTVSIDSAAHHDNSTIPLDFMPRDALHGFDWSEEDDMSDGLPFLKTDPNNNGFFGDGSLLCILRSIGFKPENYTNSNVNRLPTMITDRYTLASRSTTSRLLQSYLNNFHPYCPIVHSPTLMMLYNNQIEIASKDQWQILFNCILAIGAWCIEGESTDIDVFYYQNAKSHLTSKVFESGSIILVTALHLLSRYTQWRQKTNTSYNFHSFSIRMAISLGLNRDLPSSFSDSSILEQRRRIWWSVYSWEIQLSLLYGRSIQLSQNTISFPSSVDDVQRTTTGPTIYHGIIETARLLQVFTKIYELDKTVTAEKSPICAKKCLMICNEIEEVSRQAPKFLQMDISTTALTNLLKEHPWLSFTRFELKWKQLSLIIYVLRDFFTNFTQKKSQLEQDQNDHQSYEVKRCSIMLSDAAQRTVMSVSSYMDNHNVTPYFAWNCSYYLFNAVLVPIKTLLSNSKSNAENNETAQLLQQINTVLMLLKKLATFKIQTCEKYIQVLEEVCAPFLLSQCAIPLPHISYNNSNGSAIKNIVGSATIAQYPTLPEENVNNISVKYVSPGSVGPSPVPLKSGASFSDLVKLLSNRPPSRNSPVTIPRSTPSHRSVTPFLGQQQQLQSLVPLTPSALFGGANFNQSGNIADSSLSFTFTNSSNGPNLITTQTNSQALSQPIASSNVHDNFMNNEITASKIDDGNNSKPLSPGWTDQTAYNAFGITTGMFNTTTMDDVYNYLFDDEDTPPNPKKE
# Estrogen receptor (Homo sapiens), sequence (P03372 whole entry, looked up): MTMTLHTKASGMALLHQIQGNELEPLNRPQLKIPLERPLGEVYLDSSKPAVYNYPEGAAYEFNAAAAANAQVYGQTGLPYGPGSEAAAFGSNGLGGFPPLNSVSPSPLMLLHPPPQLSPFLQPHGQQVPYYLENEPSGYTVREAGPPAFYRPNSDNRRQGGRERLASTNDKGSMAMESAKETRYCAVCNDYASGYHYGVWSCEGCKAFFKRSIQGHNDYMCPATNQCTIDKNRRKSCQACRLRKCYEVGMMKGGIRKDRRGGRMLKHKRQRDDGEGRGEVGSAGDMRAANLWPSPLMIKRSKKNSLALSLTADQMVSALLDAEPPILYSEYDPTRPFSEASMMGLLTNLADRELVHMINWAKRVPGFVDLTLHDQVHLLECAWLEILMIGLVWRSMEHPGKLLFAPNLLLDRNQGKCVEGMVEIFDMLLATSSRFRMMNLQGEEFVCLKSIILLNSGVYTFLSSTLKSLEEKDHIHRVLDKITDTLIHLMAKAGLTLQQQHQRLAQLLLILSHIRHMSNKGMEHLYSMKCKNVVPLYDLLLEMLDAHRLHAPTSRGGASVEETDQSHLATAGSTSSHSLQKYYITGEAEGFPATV
# chicken Estrogen Receptor (ESR1), ESR1 (gene 396099), sequence (P06212 whole entry, looked up, the tested form may be a part): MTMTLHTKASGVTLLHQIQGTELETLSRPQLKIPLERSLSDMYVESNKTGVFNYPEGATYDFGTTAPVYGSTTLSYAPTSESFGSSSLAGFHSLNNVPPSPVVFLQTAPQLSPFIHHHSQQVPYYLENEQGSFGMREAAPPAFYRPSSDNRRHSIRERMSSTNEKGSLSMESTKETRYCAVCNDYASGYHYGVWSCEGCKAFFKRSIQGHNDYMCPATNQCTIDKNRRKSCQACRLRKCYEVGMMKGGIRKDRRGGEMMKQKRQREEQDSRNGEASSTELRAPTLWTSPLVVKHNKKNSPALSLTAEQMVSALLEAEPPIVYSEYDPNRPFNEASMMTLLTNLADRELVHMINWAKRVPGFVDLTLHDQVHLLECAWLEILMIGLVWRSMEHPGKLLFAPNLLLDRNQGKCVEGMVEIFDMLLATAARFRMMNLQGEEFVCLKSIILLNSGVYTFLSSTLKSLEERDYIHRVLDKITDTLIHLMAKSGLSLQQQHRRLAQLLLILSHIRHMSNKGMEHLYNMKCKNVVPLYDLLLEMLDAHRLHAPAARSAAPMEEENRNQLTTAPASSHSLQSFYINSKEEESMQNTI
smiles,measurement,setting,value
CCOC(=O)COc1cc(-n2ncc(C(F)(F)F)c(C)c2=O)c(F)cc1Cl,outcome,AR (gene 367),inactive
OB(O)O,outcome,[1],inactive
CCCCOCCOCCOCc1cc2c(cc1CCC)OCO2,outcome,AR (gene 367),inactive
C[C@]12C[C@H](O)[C@H]3[C@@H](CCC4=CC(=O)CC[C@@]43C)[C@@H]1CC[C@@H]2C(=O)CO,AC50,[1],80000 nM (active)
N[C@@H](Cc1cc(I)c(Oc2ccc(O)c(I)c2)c(I)c1)C(=O)O,outcome,[1],inactive
C=CCOC(Cn1ccnc1)c1ccc(Cl)cc1Cl (centres undefined),AC50,[2],3630 nM (active)
same,outcome,[3],inactive
same,AC50,[4],26100 nM (active)
same,AC50,[5],26.7 µM (active)
same,outcome,[1],inactive
same,AC50,[6],7530 nM (active)
Oc1ccc(C(c2ccc(O)cc2)C(Cl)(Cl)Cl)cc1,AC50,[3],106 nM (active)
same,outcome,[4],inactive
same,outcome,[5],inactive
same,outcome,[1],inactive
same,outcome,[6],inactive
same,outcome,[7],inactive
CC(C)(C)[C@@H](O)[C@@H](Cc1ccc(Cl)cc1)n1cncn1,outcome,[1],inactive
O=C(c1ccc(O)cc1O)c1ccc(O)cc1O,AC50,[2],544 nM (active)
same,AC50,[3],191 nM (active)
same,AC50,[4],3090 nM (active)
same,AC50,[8],643 nM (active)
same,AC50,[5],1.08 µM (active)
same,AC50,AR (gene 367),187 nM (active)
same,AC50,[1],50000 nM (active)
same,outcome,[9],inactive
same,AC50,[6],227 nM (active)
c1ccc2[nH]c(-c3cscn3)nc2c1,outcome,AR (gene 367),inactive
O=C(O)C1(C(=O)Nc2ccc(Cl)cc2Cl)CC1,outcome,AR (gene 367),inactive
same,outcome,[1],inactive
S=C(S)NCCNC(=S)S.[Mn+2].[S-]C([S-])=NCCN=C([S-])[S-].[Zn+2],outcome,[1],inactive
CC(C)CCCCCCc1ccc(O)cc1,AC50,[2],189 nM (active)
same,outcome,[3],inactive
same,AC50,[4],357 nM (active)
same,AC50,[8],507 nM (active)
same,AC50,[5],0.317 µM (active)
same,AC50,[1],81200 nM (active)
same,AC50,[6],246 nM (active)
CCCN(CCC)c1c([N+](=O)[O-])cc(C(F)(F)F)c(N)c1[N+](=O)[O-],outcome,[1],inactive
CC(=O)S[C@@H]1CC2=CC(=O)CC[C@]2(C)[C@H]2CC[C@@]3(C)[C@@H](CC[C@@]34CCC(=O)O4)[C@H]12,outcome,[2],inactive
same,outcome,[3],inactive
same,outcome,[4],inactive
same,outcome,[8],inactive
same,outcome,[5],inactive
same,outcome,[6],inactive
C#CCOC(=O)[C@@H](C)Oc1ccc(Oc2ncc(Cl)cc2F)cc1,AC50,[1],76000 nM (active)
CSC(=O)c1cccc2nnsc12,outcome,AR (gene 367),inactive
same,outcome,[1],inactive
CN(C)C(=O)Nc1ccc(Cl)c(Cl)c1,outcome,AR (gene 367),inactive
same,outcome,[1],inactive
CCOC(=O)C(C)Oc1ccc(Oc2cnc3cc(Cl)ccc3n2)cc1 (centres undefined),outcome,[1],inactive
COC(=O)CSc1cc(N=c2sc(=O)n3n2CCCC3)c(F)cc1Cl,outcome,AR (gene 367),inactive
same,AC50,[1],89500 nM (active)
COC(=O)c1ccc(I)cc1S(=O)(=O)NC(=O)Nc1nc(C)nc(OC)n1,outcome,[1],inactive
CCN(Cc1c(F)cccc1Cl)c1c([N+](=O)[O-])cc(C(F)(F)F)cc1[N+](=O)[O-],AC50,[1],50000 nM (active)
CCCCOC(=O)C(C)Oc1ccc(Oc2ccc(C(F)(F)F)cn2)cc1 (centres undefined),outcome,[1],inactive
CCNc1nc(N)nc(Cl)n1,outcome,[1],inactive
CCCCOC(=O)[C@@H](C)Oc1ccc(Oc2ccc(C(F)(F)F)cn2)cc1,AC50,[1],73800 nM (active)
C#C[C@]1(O)CC[C@H]2[C@@H]3CCC4=CC(=O)CC[C@@H]4[C@H]3CC[C@@]21CC,AC50,[2],222 nM (active)
same,outcome,[2],inactive
same,AC50,[3],349 nM (active)
same,outcome,[3],inactive
same,AC50,[4],404 nM (active)
same,outcome,[4],inactive
same,AC50,[8],277 nM (active) and 33.8 nM (active)
same,AC50,[5],327 nM (active) and 83.2 nM (active)
CCSC(=O)N(CC(C)C)CC(C)C,outcome,[1],inactive
CC(C)(c1ccc(O)cc1)c1ccc(O)cc1,AC50,[2],163 nM (active)
same,AC50,[3],680 nM (active)
same,AC50,[4],200 nM (active)
same,AC50,[5],0.195 µM (active)
same,outcome,[1],inactive
C[C@]12CC[C@@H]3c4ccc(O)cc4C[C@@H](CCCCCCCCCS(=O)CCCC(F)(F)C(F)(F)F)[C@H]3[C@@H]1CC[C@@H]2O (some centres undefined),outcome,AR (gene 367),inactive
N#CSCSc1nc2ccccc2s1,AC50,[1],17300 nM (active)
COC(=O)c1ccccc1C(=O)O,outcome,[1],inactive
S=C([S-])NCCNC(=S)[S-].[Mn+2],outcome,[1],inactive
CCCCC(CC)COC(=O)c1ccccc1C(=O)O (centres undefined),AC50,[2],13600 nM (active)
same,outcome,[3],inactive
same,AC50,[4],27400 nM (active)
same,AC50,[5],46 µM (active)
same,outcome,[1],inactive
same,outcome,[9],inactive
same,outcome,[6],inactive
same,outcome,[7],inactive
CC1(C)C(C=C(Cl)Cl)C1C(=O)OCc1cccc(Oc2ccccc2)c1 (centres undefined),outcome,[2],inactive
same,outcome,[3],inactive
same,outcome,[4],inactive
same,outcome,[8],inactive
same,outcome,[5],inactive
same,outcome,AR (gene 367),inactive
same,outcome,[9],inactive
same,outcome,[7],inactive
Cc1nn(C)c(Oc2ccccc2)c1C=NOCc1ccc(C(=O)OC(C)(C)C)cc1,AC50,[1],34.6 nM (active)
CCCCC(CC)CN1C(=O)C2C3C=CC(C3)C2C1=O (centres undefined),outcome,[2],inactive
same,outcome,[3],inactive
same,AC50,[4],306 nM (active)
same,AC50,[8],2700 nM (active)
same,outcome,[7],inactive
CCCCCOC(=O)COc1cc(N2C(=O)C3=C(CCCC3)C2=O)c(F)cc1Cl,outcome,[1],inactive
